{
  "source": "the supplement of paper PMC8728848",
  "assay_in_all_cases": "glycan array binding signal (z-score within array); higher = stronger binding",
  "conditions_in_all_cases": "glycan notation: IUPAC condensed, linker removed",
  "key": {"[1]": {"target": "Fuc(a1-2)Gal(b1-3)[Fuc(a1-4)]GlcNAc", "how_it_was_run": "(§1)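 Columns mapping to the same glycan were averaged after glycan names were converted to IUPAC-condensed notation. The data come from 3228 arrays in the Consortium for Functional Glycomics database, limited to those with an available protein sequence. Binding is reported as a within-array Z-score averaged across arrays of one protein sequence and across linkers.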"}, "[2]": {"target": "Fuc(a1-2)Gal(b1-3)[Fuc(a1-4)]GlcNAc(b1-2)Man(a1-3)[Fuc(a1-2)Gal(b1-3)[Fuc(a1-4)]GlcNAc(b1-2)Man(a1-6)]Man(b1-4)GlcNAc(b1-4)GlcNAc", "how_it_was_run": "as §1"}, "[3]": {"target": "Fuc(a1-2)Gal(b1-3)[Fuc(a1-4)]GlcNAc(b1-3)[Fuc(a1-3)[Gal(b1-4)]GlcNAc(b1-6)]Gal(b1-4)Glc", "how_it_was_run": "as §1"}, "Fuc(a1-2)Gal6S(b1-4)Glc": {"target": "Fuc(a1-2)Gal6S(b1-4)Glc", "how_it_was_run": "as §1"}, "[4]": {"target": "Fuc(a1-2)[Gal(a1-3)]Gal(b1-3)GlcNAc", "how_it_was_run": "as §1"}, "[5]": {"target": "Fuc(a1-2)[GalNAc(a1-3)]Gal(b1-3)GalNAc(a1-3)[Fuc(a1-2)]Gal(b1-4)GlcNAc", "how_it_was_run": "as §1"}, "[6]": {"target": "Fuc(a1-2)[GalNAc(a1-3)]Gal(b1-3)GlcNAc(b1-3)GalNAc", "how_it_was_run": "as §1"}, "[7]": {"target": "Fuc(a1-2)[GalNAc(a1-3)]Gal(b1-3)GlcNAc(b1-6)GalNAc", "how_it_was_run": "as §1"}, "[8]": {"target": "Fuc(a1-2)[GalNAc(a1-3)]Gal(b1-4)GlcNAc(b1-2)Man(a1-3)[Fuc(a1-2)[GalNAc(a1-3)]Gal(b1-4)GlcNAc(b1-2)Man(a1-6)]Man(b1-4)GlcNAc(b1-4)GlcNAc", "how_it_was_run": "as §1"}, "[9]": {"target": "Fuc(a1-3)[Gal(b1-4)]GlcNAc", "how_it_was_run": "as §1"}, "[10]": {"target": "Fuc(a1-3)[Gal(b1-4)]GlcNAc(b1-3)Gal(b1-4)[Fuc(a1-3)]GlcNAc(b1-3)Gal(b1-4)[Fuc(a1-3)]GlcNAc", "how_it_was_run": "as §1"}, "[11]": {"target": "Fuc(a1-3)[Gal(b1-4)]GlcNAc(b1-4)Gal(b1-4)[Fuc(a1-3)]GlcNAc(b1-4)Gal(b1-4)[Fuc(a1-3)]GlcNAc", "how_it_was_run": "as §1"}, "[12]": {"target": "Fuc(a1-3)[Gal3S(b1-4)]Glc", "how_it_was_run": "as §1"}, "[13]": {"target": "Gal(a1-3)Gal(b1-4)GlcNAc(b1-6)GalNAc", "how_it_was_run": "as §1"}, "[14]": {"target": "Gal(a1-3)Gal(b1-4)[Fuc(a1-3)]GlcNAc", "how_it_was_run": "as §1"}, "[15]": {"target": "Gal(a1-4)Gal(b1-3)GlcNAc(b1-2)Man(a1-3)[Gal(a1-4)Gal(b1-3)GlcNAc(b1-2)Man(a1-6)]Man(b1-4)GlcNAc(b1-4)GlcNAc", "how_it_was_run": "as §1"}, "[16]": {"target": "Gal(b1-3)GalNAc(b1-4)[Neu5Ac(a2-3)]Gal(b1-4)Glc", "how_it_was_run": "as §1"}, "[17]": {"target": "Gal(b1-3)[Neu5Ac(a2-6)]GlcNAc(b1-6)Gal(b1-4)Glc", "how_it_was_run": "as §1"}, "[18]": {"target": "Gal(b1-4)GlcNAc(b1-2)Man(a1-3)[Gal(b1-4)GlcNAc(b1-2)Man(a1-6)][Gal(b1-4)GlcNAc(b1-4)]Man(b1-4)GlcNAc(b1-4)[Fuc(a1-6)]GlcNAc", "how_it_was_run": "as §1"}, "[19]": {"target": "Gal(b1-4)GlcNAc(b1-2)Man(a1-3)[Man(a1-6)]Man(b1-4)GlcNAc(b1-4)GlcNAc", "how_it_was_run": "as §1"}, "[20]": {"target": "Gal(b1-4)GlcNAc(b1-2)Man(a1-6)[GlcNAc(b1-2)Man(a1-3)]Man(b1-4)GlcNAc(b1-4)GlcNAc", "how_it_was_run": "as §1"}, "[21]": {"target": "Gal(b1-4)GlcNAc(b1-2)[Gal(b1-4)GlcNAc(b1-4)]Man(a1-3)[Gal(b1-4)GlcNAc(b1-2)[Gal(b1-4)GlcNAc(b1-6)]Man(a1-6)]Man(b1-4)GlcNAc(b1-4)GlcNAc", "how_it_was_run": "as §1"}, "[22]": {"target": "Gal(b1-4)GlcNAc(b1-3)Gal(b1-4)GlcNAc", "how_it_was_run": "as §1"}, "Gal(b1-4)GlcNAc6P": {"target": "Gal(b1-4)GlcNAc6P", "how_it_was_run": "as §1"}, "Gal3S(b1-3)GlcNAc": {"target": "Gal3S(b1-3)GlcNAc", "how_it_was_run": "as §1"}, "[23]": {"target": "Gal3S(b1-4)[Fuc(a1-3)]Glc6S", "how_it_was_run": "as §1"}, "Gal3S6S(b1-4)GlcNAc6S": {"target": "Gal3S6S(b1-4)GlcNAc6S", "how_it_was_run": "as §1"}},
  "note": "Only a selection was taken, and the strongest signals are over-represented in it overall.",
  "data": [
    {"binder": "Siglec-F (Mus musculus), Q920G3 (protein) MRWAWLLPLLWAGCLATDGYSLSVTGSVTVQEGLCVFVACQVQYPNSKGPVFGYWFREGANIFSGSPVATNDPQRSVLKEAQGRFYLMGKENSHNCSLDIRDAQKIDTGTYFFRLDGSVKYSFQKSMLSVLVIALTEVPNIQVTSTLVSGNSTKLLCSVPWACEQGTPPIFSWMSSALTSLGHRTTLSSELNLTPRPQDNGTNLTCQVNLPGTGVTVERTQQLSVIYAPQKMTIRVSWGDDTGTKVLQSGASLQIQEGESLSLVCMADSNPPAVLSWERPTQKPFQLSTPAELQLPRAELEDQGKYICQAQNSQGAQTASVSLSIRSLLQLLGPSCSFEGQGLHCSCSSRAWPAPSLRWRLGEGVLEGNSSNGSFTVKSSSAGQWANSSLILSMEFSSNHRLSCEAWSDNRVQRATILLVSGPKVSQAGKSETSRGTVLGAIWGAGLMALLAVCLCLIFFTVKVLRKKSALKVAATKGNHLAKNPASTINSASITSSNIALGYPIQGHLNEPGSQTQKEQPPLATVPDTQKDEPELHYASLSFQGPMPPKPQNTEAMKSVYTEIKIHKC", "values": [
      {"measurement": "glycan array binding signal (z-score)", "setting": "[1]", "value": -0.132},
      {"measurement": "glycan array binding signal (z-score)", "setting": "[2]", "value": -0.079},
      {"measurement": "glycan array binding signal (z-score)", "setting": "[3]", "value": -0.122},
      {"measurement": "glycan array binding signal (z-score)", "setting": "Fuc(a1-2)Gal6S(b1-4)Glc", "value": -0.123},
      {"measurement": "glycan array binding signal (z-score)", "setting": "[4]", "value": -0.115},
      {"measurement": "glycan array binding signal (z-score)", "setting": "[5]", "value": -0.104},
      {"measurement": "glycan array binding signal (z-score)", "setting": "[6]", "value": -0.094},
      {"measurement": "glycan array binding signal (z-score)", "setting": "[7]", "value": -0.114},
      {"measurement": "glycan array binding signal (z-score)", "setting": "[8]", "value": -0.049},
      {"measurement": "glycan array binding signal (z-score)", "setting": "[9]", "value": -0.117},
      {"measurement": "glycan array binding signal (z-score)", "setting": "[10]", "value": -0.115},
      {"measurement": "glycan array binding signal (z-score)", "setting": "[11]", "value": -0.121},
      {"measurement": "glycan array binding signal (z-score)", "setting": "[12]", "value": -0.146},
      {"measurement": "glycan array binding signal (z-score)", "setting": "[13]", "value": -0.146},
      {"measurement": "glycan array binding signal (z-score)", "setting": "[14]", "value": -0.123},
      {"measurement": "glycan array binding signal (z-score)", "setting": "[15]", "value": 0.083},
      {"measurement": "glycan array binding signal (z-score)", "setting": "[16]", "value": -0.109},
      {"measurement": "glycan array binding signal (z-score)", "setting": "[17]", "value": -0.091},
      {"measurement": "glycan array binding signal (z-score)", "setting": "[18]", "value": -0.095},
      {"measurement": "glycan array binding signal (z-score)", "setting": "[19]", "value": 0.022},
      {"measurement": "glycan array binding signal (z-score)", "setting": "[20]", "value": -0.13},
      {"measurement": "glycan array binding signal (z-score)", "setting": "[21]", "value": -0.127},
      {"measurement": "glycan array binding signal (z-score)", "setting": "[22]", "value": -0.096},
      {"measurement": "glycan array binding signal (z-score)", "setting": "Gal(b1-4)GlcNAc6P", "value": -0.111},
      {"measurement": "glycan array binding signal (z-score)", "setting": "Gal3S(b1-3)GlcNAc", "value": -0.108},
      {"measurement": "glycan array binding signal (z-score)", "setting": "[23]", "value": 0.156},
      {"measurement": "glycan array binding signal (z-score)", "setting": "Gal3S6S(b1-4)GlcNAc6S", "value": -0.104}
    ]}
  ]
}
